Calls of active or inactive are those of the source. How the calls were made is not given here.
test: V-ATPase regulators in yeast, S. cerevisiae, pHLuorin, powder sets 2-3, dose response (AID 651730); details: S. cerevisiae vacuolar pH, pHluorin fluorescence; series mostly up to 100 µM; response, percent: at the top concentration

response, percent, inactive:
O=C(Nc1ccccc1N1CCOCC1)c1cc(Cl)ccn1 9.85%
O=C(Nc1ccccc1N1CCOCC1)c1cccc(Br)n1 2.41%
N#Cc1cccc(C(=O)N2CCN(c3nc4ccc(F)cc4s3)CC2)c1 0.65%
Cc1cncc(C(=O)N2CCN(c3nc4ccc(F)cc4s3)CC2)n1 -6.23%
O=C(c1cccc(C(F)(F)F)c1)N1CCN(c2nc3ccc(F)cc3s2)CC1 6.58%
NC(=O)c1cccc(C(=O)N2CCN(c3nc4ccc(F)cc4s3)CC2)c1 2.34%
O=C(c1ccc(Br)o1)N1CCN(c2nc3ccc(F)cc3s2)CC1 1.17%
CS(=O)(=O)c1ccc(C(=O)N2CCN(c3nc4ccc(F)cc4s3)CC2)o1 -1.13%
CS(=O)(=O)c1cccc(C(=O)Nc2ccccc2N2CCOCC2)c1 -2.07%
CN(C)Cc1ccc(C(=O)Nc2ccccc2N2CCOCC2)o1 -0.34%
O=C(c1cc(C(F)(F)F)ccn1)N1CCN(c2nc3ccc(F)cc3s2)CC1 -2.05%
O=C(Nc1ccccc1N1CCOCC1)c1cncc(Cl)n1 -11.5%
O=C(c1cncc(Cl)n1)N1CCN(c2nc3ccc(F)cc3s2)CC1 -1.76%
Cc1cccc(C(=O)N2CCN(c3nc4ccc(F)cc4s3)CC2)n1 1.45%
CN(C)Cc1ccc(C(=O)N2CCN(c3nc4ccc(F)cc4s3)CC2)o1 -1.38%
Cc1cncc(C(=O)Nc2ccccc2N2CCOCC2)n1 2.49%
O=C(Nc1ccccc1N1CCOCC1)c1cc(C(F)(F)F)ccn1 -0.77%
N#Cc1ccnc(C(=O)N2CCN(c3nc4ccc(F)cc4s3)CC2)c1 0.08%
O=C(c1cccc(Cl)n1)N1CCN(c2nc3ccc(F)cc3s2)CC1 8%
CN(C)C(=O)c1cccc(C(=O)Nc2ccccc2N2CCOCC2)c1 1.08%
Nc1ncc(C(=O)N2CCN(c3nc4ccc(F)cc4s3)CC2)o1 -1.66%
O=C(Nc1ccccc1N1CCOCC1)c1cccc(C(F)(F)F)c1 1.12%
Nc1cncc(C(=O)Nc2ccccc2N2CCOCC2)n1 -8.51%
CC(C)(C)c1ccc(C(=O)Nc2ccccc2N2CCOCC2)o1 -1.99%
N#Cc1ccnc(C(=O)Nc2ccccc2N2CCOCC2)c1 -3.19%
COCc1ccc(C(=O)Nc2ccccc2N2CCOCC2)o1 -3.6%
Nc1ncc(C(=O)Nc2ccccc2N2CCOCC2)o1 -2.29%
O=C(Nc1ccccc1N1CCOCC1)c1ccc(C(F)(F)F)o1 -3.16%
Cc1ccc(C(=O)Nc2ccccc2N2CCOCC2)o1 7.72%
O=C(Nc1ccccc1N1CCOCC1)c1cccc(C(F)(F)F)n1 -3.19%
